This is part of a sample that, as a whole, favours compounds with a hit. Of some 79,000 tested, about 15% had one in any assay. Values without a mark were called inactive. Active and inactive are the calls of the source. Rule as the data show it: active = growth inhibition above about 70%; inactive = the rest.
Assays:
[1] = NCI Yeast Anticancer Drug Screen. Data for the rad50 strain (AID 155);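 also: 0% = growth of vehicle-only cultures of the same strain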; conditions: S. cerevisiae rad50 strain growth inhibition, stronger effect = higher value
Method in brief: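 A DNA repair-deficient yeast mutant serves as the test organism; compound-induced growth inhibition is calculated against vehicle-treated cells.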

[2] = NCI Yeast Anticancer Drug Screen. Data for the mec2-1 strain (AID 157); conditions: S. cerevisiae mec2-1 strain, stronger effect = higher value
Method in brief: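 Vehicle-treated cultures served as reference for growth inhibition of compound-exposed mec2-1 yeast.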

[3] = NCI Yeast Anticancer Drug Screen. Data for the sgs1 mgt1 strain (AID 161);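 also: 0% = growth of cultures given vehicle only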; conditions: S. cerevisiae sgs1 mgt1 strain, stronger effect = higher value
Method in brief: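 Genetically altered yeast, compound exposure, growth inhibition relative to vehicle.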

[4] = NCI Yeast Anticancer Drug Screen. Data for the cln2 rad14 strain (AID 165);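 also: 0% = growth equal to vehicle treated cultures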; conditions: S. cerevisiae cln2 rad14 strain, stronger effect = higher value
Method in brief: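 Each compound was tested on cln2 rad14 yeast. Inhibition of growth was calculated against vehicle-exposed controls.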

[5] = NCI Yeast Anticancer Drug Screen. Data for the bub3 strain (AID 167); conditions: S. cerevisiae bub3 mutant strain, stronger effect = higher value
Method in brief: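 Inhibition values come from growth of compound-treated mutant yeast normalised to vehicle-treated controls.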

[6] = NCI Yeast Anticancer Drug Screen. Data for the mlh1 rad18 strain (AID 175); conditions: S. cerevisiae mlh1 rad18 strain growth inhibition, stronger effect = higher value
Method in brief: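 Vehicle-treated cultures served as the reference for growth inhibition in a yeast strain carrying DNA damage repair alterations exposed to each compound.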

[7] = at 5.0 µM (retest, dose inferred, filed as 0.5)
[8] = at 50.0 µM (retest, dose inferred, filed as 5.0)

Row | Structure (SMILES) | growth inhibition [1, 7] | growth inhibition [1, 8] | growth inhibition ([1]; at 50.0 µM) | growth inhibition [2, 7] | growth inhibition [2, 8] | growth inhibition ([2]; at 50.0 µM) | growth inhibition [3, 7] | growth inhibition [3, 8] | growth inhibition ([3]; at 50.0 µM) | growth inhibition [4, 7] | growth inhibition [4, 8] | growth inhibition ([4]; at 50.0 µM) | growth inhibition [5, 7] | growth inhibition [5, 8] | growth inhibition ([5]; at 50.0 µM) | growth inhibition [6, 7] | growth inhibition [6, 8] | growth inhibition ([6]; at 50.0 µM)
1 | CC[C@@]1(O)C(=O)OCc2c1cc1n(c2=O)Cc2cc3cc4c(cc3nc2-1)OCO4 | 95% (active) | 92% (active) | 72.4% (active) | 97% (active) | 94% (active) | 81.3% (active) | 91% (active) | 85% (active) | 80.9% (active) | 48% | 47% | 71.7% (active) | 85% (active) | 83% (active) | 74.3% (active) | 91% (active) | 89% (active) | 34.4%
2 | CCCCCCCCCCCCCCCc1cccc(O)c1O | -2% | -7% | 51.2% | -2% | 3% | 92.1% (active) | -1% | 27% | 51.5% | -4% | -8% | -5.3% | 1% | -4% | 48.4% | -6% | 7% | 82.7% (active)
3 | O/N=C/c1ccc2c(c1)OCO2 | 91% (active) | 99% (active) | -1.6% | 100% (active) | 100% (active) | -1.95% | 46% | 100% (active) | 38.3% | 35% | 99% (active) | -34.2% | 98% (active) | 99% (active) | 4.25% | 99% (active) | 99% (active) | -14.1%
4 | CC(=O)O.CC(=O)[O-].CC(=O)[O-].[Co+3].[NH-]CC[NH-].[NH-]CC[NH-] | -5% | 94% (active) | 23.3% | -5% | 98% (active) | 10.3% | 2% | 97% (active) | -3.35% | -4% | 96% (active) | 31.6% | 38% | 98% (active) | -1.65% | -7% | 97% (active) | 4.05%
5 | O=C(c1ccccc1)C1CCCN(CCc2ccccc2)C1 (stereo not given) | 54% | 64% | 57.3% | 31% | 70% (active) | 55.7% | 54% | 63% | 73.3% (active) | 48% | 62% | 82% (active) | 43% | 56% | 84.2% (active) | 56% | 67% | 67.7%

Reference: PubChem BioAssay (NCI)
